The source of these data is PubChem BioAssay.

The structures appear in SMILES notation. “And” between values parts separate entries of the source, which are not always exact repeats. Identical values can stand only once. Results filed as inconclusive are left out. Some compounds were tested as several samples or in several runs, with calls that do not always agree. The source made the active and inactive calls.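 The calls were made as follows, unless noted: active = compounds whose cell count with miR-34 switched on is under 0.7 times the count with it off; inactive = the rest.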

Test [1] is described as follows: P. berghei load reduction in hepatocytes – cell-based, HepG2, luciferase luminescence, HepG2 viability, primary screen (AID 624349; in the data active = parasite load remaining mostly below about 12%, no sharp cut-off; inactive = mostly above about 10%;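 also: 100% = mean of DMSO negative control wells on the same plate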). As to conditions: P. berghei liver stage in HepG2, luciferase luminescence, concentration not given here; parasite load remaining: stronger effect = lower value; viability: measured here: HepG2 viability without parasites.
The nature of test [2]: Wnt pathway potentiators raising nuclear beta-catenin – imaging, WNT3A-conditioned medium, mouse C2C12, NPC library, primary screen (AID 1117326; in the data active = nuclear beta-catenin stimulation mostly above about 4.2%, no sharp cut-off; inactive = mostly below about 10%). As to conditions: stronger effect = higher value.
Test [3] in a line: stimulators of insulin release from INS-1E, primary screen, cell-based, 5 mM glucose, NPC library (AID 1117329;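 active = compound raises insulin release from rat beta cells at 5 mM glucose, no numeric limit stated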). To be noted: rat INS-1E insulin secretion, at 10 µM, stronger effect = higher value.
Test [4] in a line: growth inhibition of GSK3B-pretreated HCT116 cells – cell-based, CellTiter-Glo, 0.2 to 20 µM (AID 1117336;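 active = compounds lowering colon cancer cell viability after pretreatment blocking the GSK3B kinase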). To be noted: HCT116 viability after GSK3B inhibitor, at 20 µM, stronger effect = higher value. In general terms: ATP-based viability assays read luminescence as a measure of living cells.
Test [5] can be described thus: inhibition of endothelial tube formation, primary screen, imaging, VEGF stimulated, CD31 staining, tube area, NPC library (AID 1117340;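 active = compound that reduces growth-factor-driven endothelial tube area in a mixed cell culture, no cutoff stated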). As to conditions: VEGF-stimulated ADSC/ECFC co-culture, at 10 µM, stronger effect = higher value.
The nature of test [6]: GLP1 release stimulators, primary, NCI-H716, NPC library (AID 1117341;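 active = compound raises GLP1 secretion from the human gut endocrine cells, with no numeric limit stated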). To be noted: NCI-H716 cells, at 10 µM, stronger effect = higher value.
Test [7] can be described thus: HCT116 colon cancer cell growth inhibition, primary screen, CellTiter-Glo luminescence, NPC library (AID 1117342;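 active = compounds that lower survival of HCT116 colon cancer cells in the luminescence readout, no numeric limit stated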). To be noted: at 20 µM (top of the series).
Test [8] in a line: reduced SW480 viability measured with CellTiter-Glo, NPC library, primary (AID 1117343;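 active = compounds that lower viability of the colon cancer cells in the luminescence readout, with no numeric limit stated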). To be noted: CellTiter-Glo luminescence; at 20 µM (top of the series) unless noted.
Test [9] can be described thus: NPC library primary testing for decreased DLD-1 cell viability via CellTiter-Glo (AID 1117346;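 active = compounds that lower survival of DLD-1 colon cancer cells in the luminescence readout, no cutoff given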). As to conditions: DLD-1 viability, CellTiter-Glo luminescence; at 20 µM (top of the series).
A short description of test [10]: viability loss in pontine glioma line – cell-based, JHH-DIPG-1, MIPE4.0, CellTiter-Glo, qHTS, dose response (AID 1347062; cut-off not given, nearly all actives have AC50 up to about 27 µM). As to conditions: JHH-DIPG-1 viability, CellTiter-Glo ATP luminescence.
A short description of test [11]: viability loss in pontine glioma line – cell-based, SU-DIPG-XXV, MIPE5.0, CellTiter-Glo, qHTS, dose response (AID 1347065; cut-off not given, nearly all actives have AC50 up to about 26 µM;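 also: cells exposed to compound for 48 hours before ATP readout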). As to conditions: CellTiter-Glo ATP luminescence.
Test [12] can be described thus: growth inhibition of DIPG cells – cell-based, MIPE4.0 library, CellTiter-Glo luminescence, qHTS (AID 1347066; cut-off not given, nearly all actives have AC50 up to about 30 µM;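 also: cells exposed to compound for 48 hours before readout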). As to conditions: SU-DIPG-VI viability, CellTiter-Glo ATP luminescence.
Test [13] can be described thus: JHH-DIPG-1 glioma cell viability, MIPE5.0 library, CellTiter-Glo luminescence, qHTS (AID 1347067; cut-off not given, nearly all actives have AC50 up to about 26 µM;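 also: cells exposed to compound for 48 hours before readout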). As to conditions: JHH-DIPG-1 glioma viability, CellTiter-Glo ATP luminescence.
The nature of test [14]: growth inhibition of DIPG cells – cell-based, MIPE5.0 library, qHTS (AID 1347068; cut-off not given, nearly all actives have IC50 up to about 30 µM). As to conditions: SU-DIPG-XXV viability. (qHTS replaces the single test concentration by a dilution series.)
The nature of test [15]: viability loss with induced miR-34 in A549 – imaging, A549 dox-inducible miR-34, nuclei and caspase counts, primary screen (AID 1347080). As to conditions: A549 miR-34 inducible, Hoechst nuclei count, 48 h.
Test [16] is described as follows: blockers of cellular phospholipid synthesis – cell-based, LOPAC library, screen 4, primary screen (AID 1347384; call rule not given here). To be noted: animal cells, phospholipid biosynthesis inhibition screen; at 10 µM.
Test [17] is described as follows: MELAS cybrid and Rieske KO viability enhancers – cell-based, MELAS cybrids, Rieske KO mouse fibroblasts, CellTiter-Glo, primary screen (AID 1508586;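 active = mean z-score across replicates of 1.96 or higher in either the MELAS or the Rieske mutant cell line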;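 also: z relative to plate mean and SD of compound and empty wells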). To be noted: low glucose.
A short description of test [18]: galactose survival enhancers in mitochondrial complex I cybrids – cell-based, galactose medium, ATP luminescence, primary screen (AID 1645843;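 active = z-score of at least 1.8 in each of two replicates, scored against plate mean and spread of sample wells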;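 also: positive z means more ATP and so rescue of galactose-driven cybrid death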). To be noted: complex I mutant cybrid cells, 72 h, stronger effect = higher value.
A short description of test [19]: viability loss in pontine glioma line – cell-based, SU-DIPG-IV, MIPE4.0, CellTiter-Glo, qHTS, dose response (AID 1347063; cut-off not given, nearly all actives have AC50 up to about 30 µM;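 also: compound exposure lasted 48 hours before the viability readout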). To be noted: CellTiter-Glo ATP luminescence.
[20] abbreviates: stronger effect = lower value, cell number ratio, induced over uninduced.
Where [21] appears, read: measured here: relative caspase fold change +Dox/-Dox.
[22] abbreviates: measured here: total cells with miR-34 induction, stronger effect = lower value.
[23] abbreviates: measured here: total cells without miR-34 induction.
Where [24] appears, read: MELAS cybrid survival, CellTiter-Glo 48 h, stronger effect = higher value.
Where [25] appears, read: Rieske KO mouse fibroblast survival, CellTiter-Glo 72 h.

Broadly, the viability is a read-out of living cells in per cent, often relative to untreated cells. On to `C[C@]12CC[C@@H]3c4ccc(O)cc4C[C@@H](CCCCCCCCCS(=O)CCCC(F)(F)C(F)(F)F)[C@H]3[C@@H]1CC[C@@H]2O` (stereo not given in full), for which the parasite load remaining in test [1] is 12.8% (inactive). Also, the viability in [1] came out at 121%. Also, the nuclear beta-catenin stimulation is 1% (inactive) in test [2] (at 10 µM) and 0.4% in test [2] (stimulation, at 2 µM). Also, the insulin secretion stimulation in test [3] was 5.1% (inactive). Besides, the viability decrease in test [4] is -4.5% (inactive). Also, the tube area decrease in [5] was 16.2% (inactive). The GLP1 secretion stimulation in test [6] is -2.7% (inactive). For the same compound, the inhibition of viability in [7] was 49.8% (inactive). The viability decrease (inhibition) was 54% (active) in test [8] and 18.9% (inactive) in test [9]. The compound was classed as inactive in [10], in test [11], in test [12], in test [13], in test [14] and in test [16]. Moreover, the fold change is 0.987 (inactive) and 0.822 (inactive) in test [15] (setting [20]); 1.73 and 1.2 in test [15] (setting [21]). Further, the cell count is 7220 and 6230 in [15] (setting [22]); 7310 and 7580 in test [15] (setting [23]). For the same compound, the z-score in test [17] (setting [24]) is -1.54 (inactive) and 0.0305 (inactive); in test [17] (setting [25]), -0.225 and 1.88; in test [18], 2.5 (active) and -0.155 (inactive).
Regarding `Cc1ccc(-c2ncc(Cl)cc2-c2ccc(S(C)(=O)=O)cc2)cn1`, in [1], the parasite load remaining was 30% (inactive). The viability in [1] was 120%. In addition, the nuclear beta-catenin stimulation in test [2] (at 10 µM) was 10.8% (inactive); in [2] (stimulation, at 2 µM), 8.4%. Moreover, the insulin secretion stimulation in test [3] is 2.3% (inactive). For the same compound, the viability decrease in test [4] was 27.3% (inactive). In addition, the tube area decrease in test [5] was -22.7% (inactive). Moreover, the GLP1 secretion stimulation in [6] was 0.5% (inactive). Moreover, the inhibition of viability in test [7] is -14.5% (active). The viability decrease (inhibition) in test [8] is 5.7% (inactive); in test [9], 12.4% (inactive). Besides, the result in [13] and in test [14] was inactive. Also, the fold change in test [15] (setting [20]) is 0.833 (inactive); in test [15] (setting [21]), 0.95. Further, the cell count was determined as 8800 in [15] (setting [22]) and 10600 in [15] (setting [23]). For the same compound, the z-score is -0.283 (inactive) and 0.00989 (inactive) in [17] (setting [24]); 0.187 and -0.33 in test [17] (setting [25]); 1.08 (inactive) in [18].
For the compound `CC=CC1=C(C(=O)O)N2C(=O)[C@@H](NC(=O)[C@H](N)c3ccc(O)cc3)[C@H]2SC1`, the nuclear beta-catenin stimulation is 1% (inactive) in test [2] (at 10 µM) and 2.9% in test [2] (stimulation, at 2 µM). Besides, the insulin secretion stimulation in test [3] was -0.3% (inactive). In addition, the viability decrease in test [4] is 4.9% (inactive). The tube area decrease in [5] was -8.9% (inactive). Further, the GLP1 secretion stimulation in test [6] was -4% (inactive). In [7], the inhibition of viability is 41.6% (inactive). Also, the viability decrease (inhibition) in [8] was 45.4% (inactive); in [9], 33.9% (inactive). Moreover, the compound was called inactive in test [10], in test [19] and in test [12].
As for `Cc1nc2c([nH]1)c(=O)n(C)c(=O)n2Cc1ccco1`, the parasite load remaining in test [1] is 89.1% (inactive). Moreover, in test [1], the viability stood at 184%. The nuclear beta-catenin stimulation in [2] (at 10 µM) is -1.1% (inactive); in [2] (stimulation, at 2 µM) it was -0.9%. Further, the insulin secretion stimulation in test [3] is 5.4% (inactive). Further, in test [4], the viability decrease is 4.7% (inactive). The tube area decrease in test [5] was -13.8% (inactive). For the same compound, the GLP1 secretion stimulation in test [6] was 2.9% (inactive). In addition, in test [7], the inhibition of viability was 4.7% (inactive). Besides, the viability decrease (inhibition) was 11.9% (inactive) in test [8] and 11.1% (inactive) in test [9]. The fold change in test [15] (setting [20]) was 0.936 (inactive) and 0.904 (inactive); in test [15] (setting [21]) it was 1.31 and 1.1. Moreover, the cell count was 10100 and 8410 in test [15] (setting [22]); 10800 and 9310 in [15] (setting [23]). Besides, in [16], the compound was called inactive. The z-score is 0.342 (inactive) in [17] (setting [24]); -0.476 in [17] (setting [25]); 0.455 (inactive) and 1.9 (inactive) in test [18].
Regarding `O=C1NC(=O)[C@@]2(CCOc3ccc(F)cc32)N1`, the nuclear beta-catenin stimulation is -1.1% (inactive) in test [2] (at 10 µM) and 0.6% in test [2] (stimulation, at 2 µM). In addition, the insulin secretion stimulation in test [3] is 1.1% (inactive). In addition, in test [4], the viability decrease was -5.9% (inactive). The tube area decrease in test [5] was -2.4% (inactive). Also, the GLP1 secretion stimulation in test [6] was 0% (inactive). The inhibition of viability in test [7] is 4.6% (inactive). The viability decrease (inhibition) was -5.9% (inactive) in [8] and -7.9% (inactive) in test [9]. The values for the fold change in test [15] (setting [20]) and in [15] (setting [21]) were 0.973 (inactive) and 1.69, respectively. The results for the cell count in test [15] (setting [22]) and in test [15] (setting [23]) were 9980 and 10300, respectively. Also, the compound was called inactive in [16]. In addition, the z-score in [18] was 0.695 (inactive).
